# Assay results from PubChem BioAssay AID1508600 (Functional Genomics Laboratory (NCATS/FGL), 2020).
# Screen size: about 53,000 sequences; about 3,700 (7%) were called active.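 How the source made its calls: active means gene knockdowns whose robust z-score for IL-1 alpha signal is at least 2 or at most -2, so actives lie on both sides; inactive means the rest.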 The entries come from a sample that favours actives as a whole.
# Assay: Components of the Cytosolic LPS Sensing Pathway: Gene Identification via Genome-wide siRNA Screen;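 further: robust z of the log signal after scaling to non-targeting control siRNA wells of the plate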
# Conditions: RAW264.7 macrophages, IL-1a HTRF, actives lie on both sides, screened at 100 nM (by protocol), cells primed 5 h with Pam3CSK4 first
# Summary of the method: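 Mouse macrophage line RAW264.7 is transfected with siRNA (100 nM final), grown 48h, primed with TLR ligand Pam3CSK4 5 h and given intracellular LipidA 24 h. IL-1a in supernatant is read by HTRF and viability by luminescence.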
row,Sequence,z-score
1,GGACCAUCUCUGAUGAACCTT against Fhdc1,0.439 (inactive)
2,GCCAUUAAUCUCACAUGUATT against Crebrf,1.39 (inactive)
3,GCACCUCGGUCAUUUAUAUTT against Mettl14,-2.51 (active)
4,GCCCUCAACCAUAAUUCAATT against Zscan21,2.15 (active)
5,GGUCUACGGCACCUUCUAUTT against Bsnd,-0.438 (inactive)
6,GCUUAUGUUUCUGCCACUCTT against Olfr1136,0.124 (inactive)
7,GGGAGCUGAACACAAACACTT against Trav3-3,0.191 (inactive)
8,GGCCCGUCACAUGAAGAAGTT against Ip6k3,0.238 (inactive)
9,GGAACAUUGAAAGGAUUAATT against Smc3,-1.9 (inactive)
10,GGUUGGAAAUGACUAAUAATT against Slco6c1,-1.01 (inactive)
11,GCAAAACCAUUUCGAAACATT against Slc41a3,0.363 (inactive)
12,GGAGAUUAUUAACUUCACCTT against Hcn3,-0.895 (inactive)
13,GGCAGUAGUUAGCAAAUAUTT against Ska1,-1.24 (inactive)
14,GUGUCAACCUAAGCUUGGCTT against Tlx3,-1.19 (inactive)
15,GGAACCAAUCUUGGUCUCATT against Tln2,-0.66 (inactive)
16,UGGAAGCCUUAUGCCGUCUTT against Gpr31b,0.895 (inactive)
17,GGACUUCUAGAGAAGAAGCTT against Gpn2,0.0803 (inactive)
18,GGACAGCAUGAUCCUACAATT against Smr2,-0.962 (inactive)
19,CCGUCAUCACUGAUCAGUUTT against Olfr684,2.7 (active)
20,GGGCGUGAUUUAUUUCUACTT against Mfsd6l,1.45 (inactive)
21,GCUGUACCCGAAUGAGUUUTT against Mgat2,2.54 (active)
22,GGAACCAACAGAGAAAACUTT against Hr,0.317 (inactive)

row,Sequence,z-score
1,GGAUAUUAACUAUGGGUUUTT against Tlr2,0.605 (inactive)
2,GCAUCUACCUUCUAUUACUTT against Gpsm1,0.533 (inactive)
3,GGAUGAAUUCAUUGAAGAATT against Btk,0.321 (inactive)
4,GCAGCAGUGAAAUAGCUUCTT against Eya1,-0.643 (inactive)
5,GUAGUUAGGAACUCUUGCUTT against Thnsl2,-0.086 (inactive)
6,GGAGGUGGUGUUUAUACCATT against Scrn2,0.728 (inactive)
7,CCAUCAGGACUCGUGAAUGTT against Fign,-2.09 (active)
8,GGUAUUUUUCAUGGCUCUCTT against Olfr305,-0.0328 (inactive)
9,GGAAACAACUUUCUAUAACTT against Vmn1r195,-0.487 (inactive)
10,GGCGACAGCGUAAAAGUACTT against Lyst,-0.347 (inactive)
11,GGCUGUGACUAUGUUGUGCTT against Top3b,-2.15 (active)
12,CGUAUUAACGACAUAAGAGTT against Nckap1,-0.169 (inactive)
13,GGAGAAAUGGGUAAAAACUTT against Paral1,0.296 (inactive)
14,GGGAAUCACCCUGAGAAAGTT against Ccndbp1,-0.269 (inactive)
15,GGACAUGUGGAAAUGGAUATT against Arhgap4,1.97 (inactive)
16,GGGAACGCAACAUUUCUCCTT against Oxld1,2.34 (active)
17,GAACUGAAGAAGCAGAUUGTT against Isg15,0.601 (inactive)
18,CCAUGACAUUUCCUAAGUUTT against Sall3,-0.2 (inactive)
19,GGAAUUUGAUUCUCUGCCUTT against Zfp646,2.96 (active)
20,CCACUUUCAACCUGACCGUTT against Pcdhac2,0.345 (inactive)
21,GGUCUUCGCCACAUGGAAATT against Crkl,0.436 (inactive)
22,GGAAGGUCAAGUCUUUUCUTT against Tesk1,1.46 (inactive)

row,Sequence,z-score
1,CCGCCUAGCUGAUCUUGUGTT against Aldh1b1,-0.495 (inactive)
2,GGAGUAUGUCCAUUGUCACTT against Vmn1r230,-2.54 (active)
3,GGAUGUGAUGAAGUUGGCCTT against Olfr78,-1.96 (inactive)
4,GGAAUUCCUUACCUUCUUATT against Cyp2c65,-0.269 (inactive)
5,GGAUUCGUAAACUUCAGAUTT against Igf2bp3,3.41 (active)
6,CCGCCAGGGAAACAAAUACTT against Zfp414,-1.21 (inactive)
7,GUCCAGAGUGACCACAUUUTT against Pemt,-0.471 (inactive)
8,GGGAAGACAAGAACAACUUTT against Pitrm1,0.756 (inactive)
9,GGUAACAUACUAAAAGAAGTT against Vmn2r10,-1.21 (inactive)
10,CCUUACACUAAGAAAAAGGTT against Rad50,-0.0689 (inactive)
11,CCAAUCCUCAACCUUGAAUTT against Ddx19a,0.0508 (inactive)
12,GGAGUUCAUUGUUUGGUUGTT against Nat2,0.593 (inactive)
13,GGAGGAAGAAACAACAAUGTT against Calhm5,0.76 (inactive)
14,GCAAUCUGUUUAGAGAGAGTT against Slc10a5,-1.16 (inactive)
15,GCGGCUAGGAUUUCUGGGATT against Mindy3,2.34 (active)
16,CGGAGUUCAGCAUUUACCCTT against Shld2,0.428 (inactive)
17,GGCAAUACGUGAAGAAAAATT against Baz1a,-0.493 (inactive)
18,CCUACGGCAAACAGAGACUTT against Klk6,-2.29 (active)
19,GGCAGAGCUAGAUCAAAUUTT against Retreg1,3.58 (active)
20,CGGUAUUUGUCUGUAUCCUTT against Npc2,-1.71 (inactive)
21,GGGUAACACCUCAAGUUCATT against Rhag,2.33 (active)
22,GCAUUUCGUCAGGGCAAAATT against Fuca1,-0.515 (inactive)

row,Sequence,z-score
1,GGAAAUUAAACAGAAACAGTT against Ube2j2,-0.471 (inactive)
2,GGGCUAAAUUAAGCUUCUATT against Sowahd,-0.707 (inactive)
3,GCAGAUCCGAGACAAGUAUTT against Cplx2,-1.91 (inactive)
4,CCAGAAUGUCACUGCCAGUTT against Zfy1,1.34 (inactive)
5,GGCAUCCAAUCCUGUGGAGTT against Bcl11a,-0.62 (inactive)
6,GGAGCAGAUGAGAUCCAAGTT against Cdc42se1,-0.256 (inactive)
7,GGUGGCACUCUUUCAGAUCTT against Dennd1a,2.08 (active)
8,CGGCAUGCUGUGGAAAAAGTT against Btrc,-0.869 (inactive)
9,CGUAUCUUAUAUCAGGAAATT against Trem1,0.513 (inactive)
10,GGUAAACUUGACAAUAGGATT against Zc3h14,-0.512 (inactive)
11,GGAUUCGAGUGGUAACAAGTT against Nmral1,0.617 (inactive)
12,GCACAUUGGGAUAGCUGCATT against Trim65,1.48 (inactive)
13,GGUAAAAGACUAAAGAAGATT against Coch,-0.485 (inactive)
14,GCCACUCUUAGUGCUAACUTT against Tctn3,-1.25 (inactive)
15,GCUGCACAAGUGAUAUCCGTT against Trim26,0.397 (inactive)
16,CCUAGUCAUAUUCUACAGUTT against Iqca1l,0.77 (inactive)
17,CGAUGCUGUGGAACUGCACTT against Ptgfrn,0.417 (inactive)
18,GCCUAUUUGACGUGCAGAGTT against Crocc,-0.0336 (inactive)
19,CCUUUGAAUCCCAGGUUCATT against Lmo1,3.05 (active)
20,GCACUGAACUUUCCUGACCTT against Ppdpf,1.78 (inactive)
21,GGGCCUCCAUCCUACUAUGTT against Grina,1.65 (inactive)
22,GGAAAUUUUGAACCUGACATT against Setd3,0.125 (inactive)

row,Sequence,z-score
1,GGAUACCAUUGUGGUCGCATT against Hck,-0.406 (inactive)
2,GGAAUUCCAAGUCAUUAUUTT against B230340J04Rik,0.664 (inactive)
3,GGGAAGAUGUGAUGUCUUUTT against Rab29,-0.556 (inactive)
4,GGGUUUCAAUGGCACAAUUTT against Kif3b,2.12 (active)
5,GCCAUGAUACCUUGUUAUUTT against Plppr5,1.08 (inactive)
6,GGGCAAAGACAGUAUUCAATT against B530045E10Rik,0.4 (inactive)
7,GGAUCUGGACUUAAUGCUCTT against Tfeb,-0.383 (inactive)
8,CGUCUCAACAGAGUUGGAGTT against Prmt2,1.94 (inactive)
9,GGUCUUGGAGUUGCUAAUUTT against Med4,2.63 (active)
10,GCUCGAUAUAAUUUCACACTT against Neto1,-0.75 (inactive)
11,GAACUUUGCCAUUGAUUUGTT against Ndufs6,1.63 (inactive)
12,GGAUCACAGAAUAGAACAATT against Hpgds,0.237 (inactive)
13,GGUGAAAAGUCCUGCCAAGTT against Nefh,0.408 (inactive)
14,GCCUUAGGAAAUUCUCAAUTT against Rbm12b2,0.334 (inactive)
15,CCUAAGGUACCAUUUUAAATT against Clp1,0.225 (inactive)
16,UCCAUUUCGACCCUUGUACTT against Romo1,-2.88 (active)
17,GGCAAUAAAUAUCCAGAAATT against Crygn,1.02 (inactive)
18,GCCCUUGCACUAUUUUUCCTT against Olfr1218,0.902 (inactive)
19,GGACUUACUGACAAGAAACTT against Pcdhgb8,-0.52 (inactive)
